The structures appear in SMILES notation. A number with no mark means an inactive call. Records with an inconclusive call do not appear. Active and inactive are the calls of the source. Unless noted, the call rests on the fitted dose curve; in most records, active means well fitted curve in the direction sought with a large enough effect in the repeat runs; inconclusive means weak or mixed curves; inactive means no such curve, though single readings can be large; an effect the other way counts as inactive or inconclusive.

From PubChem BioAssay (Tox21) come the findings set out here.

Test [1] in a line: qHTS assay to identify small molecule agonists of H2AX (AID 1224845; active means well fitted activation curve with a large enough effect in the signal ratio in the repeat runs, not every such curve was filed as active; the % refers to the signal ratio; further: potency means the concentration at half of the fitted maximal effect). Summed up:
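Phospho-H2AX Ser139 measured by HTRF (ex 320 nm; em 665 and 620 nm) after 24 hr antibody incubation. Compounds, 15 concentrations, 0.76% DMSO, were applied to CHO-K1 cells for 3hr at 37C before lysis.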
For orientation: qHTS replaces the single test concentration by a dilution series.

Test [2] in a line: qHTS assay to identify small molecule agonists of the hypoxia (HIF-1) signaling pathway (AID 1224846; active means well fitted activation curve with a large enough effect in the signal ratio in the repeat runs, not every such curve was filed as active; the % refers to the signal ratio; further: on the % scale 0 is the no-effect control and ±100 the full control effect). The method in brief: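 Compounds added to ME-180 cells carrying hypoxia-response-element beta-lactamase reporter (0.5% dialyzed FBS, 5 h preplating), 17 h at 37C; agonist activity detected by CCF4-AM B/G FRET read-out.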
Test [3] can be described thus: qHTS assay to identify small molecule agonists of H2AX - cell viability counter screen (AID 1224847; calls by dose curve; further: top concentration of the series differs between compounds; on the % scale 0 is the no-effect control and ±100 the full control effect; nearly all actives have a fitted effect of over 30% in size). Summed up:
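Quantitative HTS viability measurement: CHO-K1 wild-type cells in serum (10% FBS) medium, short 3 hr drug exposure at 37C with 0.76% DMSO, CellTiter-Glo luminescent detection.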

Test [4] can be described thus: qHTS RealTime-Glo MT Cell Viability Assay in HepG2 cells - 24 hour (AID 1224867). Further: nearly all actives have a fitted effect of over 50% in size. Further: potency means the concentration at half of the fitted maximal effect. The method in brief: (§1)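 Cells + NanoLuc/prosubstrate dispensed (600 cells/well) → 5 h at 37 C/5% CO2 → compounds in DMSO transferred → 40 h incubation at 37 C, luminescence read at 0, 8, 16, 24, 32, 40 h.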
Test [5] in a line: qHTS RealTime-Glo MT Cell Viability Assay in HEK293 cells - 32 hour (AID 1224868). Further: nearly all actives have a fitted effect of over 50% in size. Further: potency means the concentration at half of the fitted maximal effect. The method in brief:
(§2)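 Tox21 10K qHTS, HEK293, 600 cells/well, RealTime-Glo reagent co-dispensed with cells; 5 h preincubation, compound by pintool, 37 C, luminescence at 0–40 h.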

Test [6] can be described thus: A CellTox Green Cytotoxicity Assay to monitor cytotoxicity in HEK293 cells - 0 hour (AID 1224869). Further: nearly all actives have a fitted effect of over 50% in size. Further: potency means the concentration at half of the fitted maximal effect. On Cytotoxicity: on the % scale 0 is the no-effect control and ±100 the full control effect. Summed up:
(§3)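 Fluorescence from a DNA-binding dye excluded by viable cells was measured repeatedly in the same HEK293 wells (600 cells/well) during continuous compound exposure at 37 C. Each assay gives one read point: 0, 8, 16, 24, 32 or 40 h.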

The nature of test [7]: qHTS RealTime-Glo MT Cell Viability Assay in HepG2 cells - 40 hour (AID 1224870). Further: nearly all actives have a fitted effect of over 50% in size. Further: potency means the concentration at half of the fitted maximal effect. The method in brief: (§4)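 Real-time viability: cells seeded at 600 per well together with NanoLuc and cell-permeant prosubstrate, compounds added after 5 h incubation. Luminescence tracked at 0, 8, 16, 24, 32 and 40 h of exposure.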
Test [8] is described as follows: qHTS RealTime-Glo MT Cell Viability Assay in HEK293 cells - 16 hour (AID 1224872). Further: nearly all actives have a fitted effect of over 50% in size. Further: potency means the concentration at half of the fitted maximal effect. The method in brief:
as §2

Test [9] can be described thus: A CellTox Green Cytotoxicity Assay to monitor cytotoxicity in HEK293 cells - 24 hour (AID 1224875). Further: nearly all actives have a fitted effect of over 45% in size. Further: potency means the concentration at half of the fitted maximal effect. On activity change: on the % scale 0 is the no-effect control and ±100 the full control effect. The method in brief: as §3
Test [10] in a line: A CellTox Green Cytotoxicity Assay to monitor cytotoxicity in HepG2 cells - 16 hour (AID 1224876). Further: nearly all actives have a fitted effect of over 45% in size. Further: potency means the concentration at half of the fitted maximal effect. The method in brief:
(§5)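 Real-time cytotoxicity: fluorescence of a cell-impermeant cyanine dye binding DNA of dead HepG2 cells, measured repeatedly (0–40 h) during compound exposure at 37 C. Cells seeded 600/well with reagent, dosed after 5 h.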

Test [11] in a line: qHTS RealTime-Glo MT Cell Viability Assay in HepG2 cells - 32 hour (AID 1224877). Further: nearly all actives have a fitted effect of over 55% in size. Further: potency means the concentration at half of the fitted maximal effect. Summed up:
as §1

A short description of test [12]: A CellTox Green Cytotoxicity Assay to monitor cytotoxicity in HepG2 cells - 24 hour (AID 1224878). Further: nearly all actives have a fitted effect of over 45% in size. Further: potency means the concentration at half of the fitted maximal effect. On Cytotoxicity: on the % scale 0 is the no-effect control and ±100 the full control effect. The method in brief:
as §5

Test [13] in a line: A CellTox Green Cytotoxicity Assay to monitor cytotoxicity in HepG2 cells - 40 hour (AID 1224879). Further: nearly all actives have a fitted effect of over 40% in size. Further: potency means the concentration at half of the fitted maximal effect. The method in brief: as §5
Test [14] in a line: qHTS RealTime-Glo MT Cell Viability Assay in HEK293 cells - 0 hour (AID 1224880). Further: top concentration of the series differs between compounds; on the % scale 0 is the no-effect control and ±100 the full control effect; nearly all actives have a fitted effect of over 45% in size. Summed up:
(§6)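 Luminescence, which tracks viable cell number through reduction of the prosubstrate to a NanoLuc substrate, was read over continuous 37 C culture. Cells (600/well) were premixed with reagent and rested 5 h before 23 nL of compound in DMSO was pinned.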

The nature of test [15]: qHTS assay to identify small molecule antagonists of the estrogen related receptor (ERR) signaling pathway from Tox21 library (AID 1224848). Further: nearly all actives have a fitted effect of over 50% in size. Further: potency means the concentration at half of the fitted maximal effect. The method in brief:
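ERR cell line, 2,000 cells/well. 6 h settle, then compound (DMSO) added; 18 h at 37 C; ONE-Glo luminescence after 30 min RT.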

Test [16] in a line: qHTS assay to identify small molecule agonists of the estrogen related receptor (ERR) signaling pathway from Tox21 library (AID 1224849; calls by dose curve; further: on the % scale 0 is the no-effect control and ±100 the full control effect; nearly all actives have a fitted effect of over 15% in size). To be noted: ERR reporter cell line, ONE-Glo luciferase, 18 h; at 92.4 µM (top of the series) unless noted. Summed up:
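Luminescent agonist read-out (One-Glo, 30-minute room-temperature incubation) following 18-hour compound treatment at 37 C of the ERR cell line, which had been plated 6 hours before dosing.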

Test [17] in a line: qHTS assay to identify small molecule agonists of the hypoxia (HIF-1) signaling pathway - cell viability counter screen (AID 1224844; calls by dose curve). The method in brief: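 Cytotoxicity measured by CellTiter-Glo ATP luminescence in the wells also read for beta-lactamase signal. Cells were HRE-bla ME-180 (2,000/well, 0.5% dialyzed FBS), exposed to compounds for 17 h at 37C.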
Test [18] is described as follows: A CellTox Green Cytotoxicity Assay to monitor cytotoxicity in HEK293 cells - 40 hour (AID 1224871). Further: nearly all actives have a fitted effect of over 45% in size. Further: potency means the concentration at half of the fitted maximal effect. The method in brief: as §3
Test [19] is described as follows: qHTS RealTime-Glo MT Cell Viability Assay in HepG2 cells - 8 hour (AID 1224873). Further: nearly all actives have a fitted effect of over 55% in size. Further: potency means the concentration at half of the fitted maximal effect. Summed up: as §4
Test [20] can be described thus: qHTS RealTime-Glo MT Cell Viability Assay in HEK293 cells - 40 hour (AID 1224874). To be noted: RealTime-Glo luminescence; max response: active compounds read low. Summed up:
as §6

As for `CCCCCCCCCCCCBr`, the Potency entry in test [1], in [3], in [4], in test [5], in test [6] and in test [7] was “inactive” in each case. The Potency result in [8], in [9], in test [10], in test [11], in [12] and in [13] was “inactive” throughout. Besides, the Potency entry in test [14] is “inactive”. The call in [2] was inactive.

Regarding `CC(C)Oc1cccc(NC(=O)c2ccccc2C(F)(F)F)c1`, the Potency entry in test [1], in test [4], in [7], in test [11] and in test [14] was “inactive” throughout. The Potency was 24.3 µM (active) in [15]; 24.5 µM (active) in [5]; 43.6 µM (active) in test [6]; 19.5 µM (active) in test [9]; 43.6 µM (active) in test [10]; 43.6 µM (active) in [12]. For the same compound, the Potency in [13] was 43.6 µM (active). Besides, the activity change, positive = activation in test [16] was -38.3%.

Take `O=C(O)c1cc[c]([Hg][Cl])cc1`: the Potency was 54.9 µM (active) in test [17]; 24.5 µM (active) in test [7]; 17.4 µM (active) in [18]; 34.7 µM (active) in [19]; 15.5 µM (active) in test [20]; 24.5 µM (active) in [9]. Moreover, the Potency in test [10] is 38.9 µM (active); in test [11] it was 24.5 µM (active); in [12] it was 27.5 µM (active); in [13] it was 19.5 µM (active). Further, the Potency result in test [6] and in test [14] was “inactive” throughout.

As to `CSCCCN=C=S`, the Potency entry in test [1], in test [3], in test [15], in test [4], in test [6] and in [7] was “inactive” each time. Also, the Potency result in [19], in test [9], in [11] and in [14] was “inactive” in each case. The activity change, positive = activation in test [16] was -13.5%.

On to `CC(C)N1C(=O)N(c2ccccc2)CSC1=NC(C)(C)C`, for which the Potency entry in test [1], in [4], in test [6], in test [7], in test [18] and in [19] was “inactive” each time. Moreover, the Potency entry in test [9], in [10], in [11], in [12], in [13] and in test [14] was “inactive” in each case. The Potency in [15] was 34.4 µM (active); in test [5], 21.9 µM (active); in test [8], 19.5 µM (active); in test [20], 21.9 µM (active). Moreover, the activity change, positive = activation in test [16] was -49.9%.

For the compound `CC(C)(O)c1cnn2c(-c3ccc(F)c(-c4c(F)cccc4C#N)c3)cnc2n1`, the Potency in test [17] was 54.9 µM (active); in test [15] it was 27.3 µM (active); in test [5], 5.49 µM (active); in test [8], 5.49 µM (active); in test [20], 4.9 µM (active). Besides, the activity change, positive = activation in test [16] was -53.4%. In addition, the Potency result in test [4], in test [7], in [19], in [9], in test [10] and in [11] was “inactive” in each case. For the same compound, the Potency result in test [12] and in test [13] was “inactive” each time.

As for `C=CC(=O)OCCCCOC(=O)C=C`, the Potency in [1] is 101 µM (active); in test [4], 49 µM (active); in test [5], 34.7 µM (active); in test [18] it was 43.6 µM (active); in [20], 34.7 µM (active); in test [11], 49 µM (active). Also, the Potency in test [13] is 49 µM (active). Besides, the Potency result in test [15], in [6], in [10], in test [12] and in test [14] was “inactive” in each case. Besides, the activity change, positive = activation in [16] was -26.6% (active).
